Experimental data: PubChem BioAssay AID1347147 (National Center for Advancing Translational Sciences (NCATS), 2019)
Inconclusive results are not listed. Calls of active or inactive are those of the source. Calls come from the whole dose curve; as a rule, active = well fitted inhibition curve with a large enough effect; inconclusive = small, poorly fitted or top-dose-only effect; inactive = no such curve, though single readings can be large or run the other way.

target: N-terminal Xaa-Pro-Lys N-methyltransferase 1 (Homo sapiens) (UniProt Q9BV86); assay: qHTS Assay for Inhibitors of N-terminal methyltransferase 1 (NTMT1): MTaseGlo Confirmatory Screen, Round 2; details: NTMT1 enzyme, MTase-Glo SAH luminescence; series mostly up to 57.4 µM
Source text: Assay Submitter (PI): Rong Huang Ph.D, Purdue University, West Lafayette, IN 47907
The N-terminal methytransferase 1 is the first methyltransferase that methylates protein alpha-N-amines and plays an important role in regulating cell mitosis, chromatin interactions and DNA repair. It is observed to be over-expressed in various cancer patient tissues like malignant melanoma and colorectal cancer tissues. Knockdown of NTMT1 in cancer cells causes cell mitotic defects and enhances sensitivity to DNA damaging chemotherapeutics. […] These critical cellular processes in which NTMT1 is implicated, coupled with emerging links to cellular dysfunction, strengthen the inference that NTMT1 is a compelling novel anticancer target. Progress have been made in understanding the molecular properties of NTMT1 and the biological consequences of protein alpha-N-terminal methylation, but there are no specific small molecule probes available for NTMT1 to fully characterize its MTase activity. To address this unmet need, a panel of assay is created and established to enable quantitative high-throughput screening (qHTS) for novel, potent, and selective small molecule NTMT1 inhibitors. Two orthogonal qHTS that use different reagents (ThioGlo vs. MTaseGlo) are developed for primary robotic screening against the NCATS chemical library of more than 400,000 small molecules. Identified inhibitors are reacquired, validated, and further characterized.
MTaseGlo Assay is a luminescence screen that measure the activity of methyltransferases based on the reaction product S-adenosyl homocysteine (SAH). The substrate SAM is converted to SAH upon enzyme activation. MTase-Glo reagent and detection solution convert SAH to ATP and measure the light from the luciferase reaction.
Early Translation Branch (ETB)
National Center for Advancing Translational Sciences (NCATS)
National Institute of Health (NIH)
NTMT1 enzyme, substrate SPKRIA, control peptide RCC1-6 is provided by the Huang laboratory.
In brief, 3 µL of enzyme mixture (final concentrations of 125 nM and 100 µM for NTMT1 and SAM, respectively) into all wells of a 1,536-well solid-bottom white plate (Greiner Bio One, Monroe, NC). 23 nL of DMSO or Ac-RCC1-10 (final concentration range 234 nM to 143 microM) was transferred via Wako Pin-tool (Wako Automation, Richmond, VA) and incubated (RT) for ~15 minutes. Next, 1 µL of substrate (final concentration 1 µM) or buffer was dispensed, and the reaction proceeded for 30 minutes (RT, protected from light) followed by a 1 microL addition of [5X] MTase-Glo Reagent(R). Samples were incubated (RT, protected from light) for 30 minutes to allow for SAH to be converted to ADP, followed by a 5 microL addition of [1X] MTase-Glo Detection Solution(R) to allow for ADP to be converted to ATP, which was then detected with a luciferase reaction. Samples were centrifuged for 15 seconds at 1,000 RPM's, followed by a RT incubation for 30 minutes. Plates were then read using Luminescence optics on a ViewLux detector. Data were normalized to no-enzyme (0% activity) and no-inhibitor (DMSO; 100%) controls, and the resulting percent inhibition data were fitted to a 4-parameter Hill equation using Graphpad Prism.
Potency is the fitted concentration of half-maximal effect.

N-terminal Xaa-Pro-Lys N-methyltransferase 1 (Homo sapiens), sequence (Q9BV86 whole entry, looked up): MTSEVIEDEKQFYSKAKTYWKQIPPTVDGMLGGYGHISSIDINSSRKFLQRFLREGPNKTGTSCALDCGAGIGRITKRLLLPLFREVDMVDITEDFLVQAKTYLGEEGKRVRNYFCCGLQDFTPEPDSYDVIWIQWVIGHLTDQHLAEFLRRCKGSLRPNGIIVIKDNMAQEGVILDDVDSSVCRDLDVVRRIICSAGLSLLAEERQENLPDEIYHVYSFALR

Potency, active:
N.N.N.N.N.N.N.N.N.N.N.N.N.N.O.O.[Ru+4].[Ru+5].[Ru+5] 31.6 µM, O=C1Nc2ccc(I)cc2/C1=C/c1cc(Br)c(O)c(Br)c1 8.91 µM, CC(Cc1ccc(O)c(O)c1)C(C)Cc1ccc(O)c(O)c1 (stereo not given) 35.5 µM

Potency, inactive:
CSc1ccc2c(c1)N(CCC1CCCCN1C)c1ccccc1S2 (stereo not given), Oc1ccccc1O, CCN1CCC[C@H]1CNC(=O)c1cc(S(N)(=O)=O)ccc1OC, Oc1cc2c(cc1O)CN(C(=S)NCCc1ccc(Cl)cc1)CCC2, Cc1nnc(SCC2=C(C(=O)O)N3C(=O)[C@@H](NC(=O)Cn4cnnn4)[C@H]3SC2)s1, CC(C)NCC(O)c1ccc(O)c(O)c1 (stereo not given), CCC(=O)c1ccc2c(c1)N(CCCN(C)C)c1ccccc1S2, CC[C@H](C)n1cc(C)c2c(C(=O)NCc3c(C)cc(C)[nH]c3=O)cc(-c3ccc(N4CCNCC4)nc3)cc21, COc1cc(/C=C(\C#N)C(=O)Nc2nnc(C(F)(F)F)s2)ccc1OCc1ccc(C(F)(F)F)cc1C(F)(F)F, Clc1ccc(N2CCN(Cc3c[nH]c4ncccc34)CC2)cc1, CN1Cc2c(N)cccc2C(c2ccccc2)C1 (stereo not given), COc1cc2c(NC3CCN(C(C)C)CC3)nc(N3CCC(F)(F)CC3)nc2cc1OCCCN1CCCCC1, O=C(/C=C/c1ccc(O)cc1)c1ccc(O)cc1O, CC(C)NC[C@@H](O)c1ccc(O)c(O)c1, OC[C@H]1O[C@@H](n2cnc3c(NCc4ccco4)ncnc32)[C@H](O)[C@@H]1O, OCCN1CCN(CC/C=C2/c3ccccc3Sc3ccc(C(F)(F)F)cc32)CC1, CC(=O)/C=C1\C(=O)N(C)c2ccccc21, Cc1cc2nc3c(=O)[nH]c(=O)nc-3n(C[C@H](O)[C@H](O)[C@H](O)COP(=O)(O)OP(=O)(O)OC[C@H]3O[C@@H](n4cnc5c(N)ncnc54)[C@H](O)[C@H]3O)c2cc1C, NC(Cc1c[nH]c2ccc(O)cc12)C(=O)O (stereo not given), Nc1nc2ccc(Cl)cc2c2nc(-c3ccco3)nn12, O=C1NC(=O)C(c2ccccc2[N+](=O)[O-])=C1Nc1ccc(O)c(Cl)c1, O=c1ccc2ccc(O)c(O)c2o1, Cn1ncc(S(=O)(=O)Cc2ccccc2)c(Br)c1=O, OCC1OC(n2cnc3c(NCc4ccco4)ncnc32)C(O)C1O (stereo not given), O=C1Cc2c([nH]c3ccc(Br)cc23)-c2ccccc2N1, Oc1cc(O)c2c(c1)O[C@H](c1ccc(O)c(O)c1)[C@@H](O)C2, Cc1[nH]c(=O)c(C#N)cc1-c1ccc2nccn2c1, CCNC(=O)[C@H]1O[C@H](n2cnc3c(N)nc(NCCc4ccc(CCC(=O)O)cc4)nc32)[C@@H](O)[C@@H]1O, OCCN1CCN(CCCN2c3ccccc3Sc3ccc(Cl)cc32)CC1, CCN(CC)C(=S)SSC(=S)N(CC)CC, O=c1oc(Cl)c(Cl)c2ccccc12, COc1cccc(OC)c1OCCNCC1CSc2ccccc2O1 (stereo not given), N[C@@H](Cc1c[nH]c2ccc(O)cc12)C(=O)O, c1ccc(CN2CCC3(CCCc4ccccc43)CC2)cc1, O=c1c(O)c(-c2ccc(O)c(O)c2)oc2cc(O)cc(O)c12, Cc1cc(C)c(/C=C2\C(=O)Nc3ccccc32)[nH]1, COc1ccc(C(=O)/C(Cc2cc(OC)c(OC)c(OC)c2)=C(\C(=O)O)c2ccc3c(c2)OCO3)cc1
